# Assay results taken from the supplement of paper PMC8728848.
# Shown is part of a subset that was picked to be rich in the strongest signals.
# Tests used:
# Experiment in all cases: glycan array binding signal (z-score within array); higher = stronger binding
# Settings in all cases: glycan notation: IUPAC condensed, linker removed
# [1] = target: GlcNAc(b1-3)[GlcNAc(b1-6)]GalNAc
# How it was run: (§1)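 The binding signal is a Z-score computed within each array. Data were drawn from 3228 arrays in the Consortium for Functional Glycomics database, restricted to those with a known protein sequence. Scores were averaged over arrays of the same protein sequence at different concentrations or buffers, and over linkers, and negative values can be taken as non-binding.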
# [2] = target: Man(a1-3)[Man(a1-6)]Man(b1-4)GlcNAc(b1-4)GlcNAc
# How it was run: as §1
# [3] = target: Neu5Ac(a2-3)Gal(b1-3)GalNAc(b1-4)Gal(b1-4)Glc
# How it was run: as §1
# [4] = target: Neu5Ac(a2-3)Gal(b1-3)GalNAc(b1-4)[Neu5Ac(a2-3)]Gal(b1-4)Glc
# How it was run: as §1
# [5] = target: Neu5Ac(a2-3)Gal(b1-3)GalNAc6S
# How it was run: as §1
# [6] = target: Neu5Ac(a2-3)Gal(b1-3)GlcNAc(b1-2)[Neu5Ac(a2-3)Gal(b1-3)GlcNAc(b1-4)]Man(a1-6)[Neu5Ac(a2-3)Gal(b1-3)GlcNAc(b1-2)Man(a1-3)]Man(b1-4)GlcNAc(b1-4)GlcNAc
# How it was run: as §1
# [7] = target: Neu5Ac(a2-3)Gal(b1-4)GlcNAc(b1-2)Man
# How it was run: as §1
# [8] = target: Neu5Ac(a2-3)Gal(b1-4)GlcNAc(b1-3)GalNAc
# How it was run: as §1
# [9] = target: Neu5Ac(a2-3)Gal(b1-4)GlcNAc(b1-6)[Gal(b1-3)]GalNAc
# How it was run: as §1
# [10] = target: Neu5Ac(a2-3)Gal(b1-4)[Fuc(a1-3)]GlcNAc
# How it was run: as §1
# [11] = target: Neu5Ac(a2-6)Gal(b1-4)GlcNAc(b1-2)Man(a1-3)Man(b1-4)GlcNAc(b1-4)GlcNAc
# How it was run: as §1
# [12] = target: Neu5Ac(a2-6)Gal(b1-4)GlcNAc(b1-2)Man(a1-3)[GlcNAc(b1-4)][Neu5Ac(a2-6)Gal(b1-4)GlcNAc(b1-2)Man(a1-6)]Man(b1-4)GlcNAc(b1-4)GlcNAc
# How it was run: as §1
# [13] = target: Neu5Ac(a2-6)Gal(b1-4)GlcNAc(b1-2)Man(a1-3)[Man(a1-6)]Man(b1-4)GlcNAc(b1-4)GlcNAc
# How it was run: as §1
# [14] = target: Neu5Ac(a2-6)Gal(b1-4)GlcNAc(b1-3)Gal(b1-4)GlcNAc
# How it was run: as §1
# [15] = target: Neu5Ac9Ac(a2-3)Gal(b1-4)GlcNAc
# How it was run: as §1
# [16] = target: Neu5Gc(a2-3)Gal(b1-3)GlcNAc
# How it was run: as §1
# [17] = target: Neu5Gc(a2-3)Gal(b1-4)[Fuc(a1-3)]GlcNAc
# How it was run: as §1
binder,measurement,setting,value
"Cp ZmpB (Clostridium perfringens), Q0TR08 (protein) MNKRKIAAIILATMITNLSATTIDVLAQELNTKNNSKVEVSHDDESHQARVSKFDLYNSDKLDAYNQEFQVSRSNIKSINNNGGKYNSSTIDKAIDGNLETHWETGKPNDANFTNEVVVTFNEITNIDRIVYSARRDSARGKGFAKEFEIYASLKDEGDDFNLVSSGEYTESTRDLVEIKFNPTDFKRLKFKFKKADQNWASAAEFMFYKEDKLNEKFNGLFTDSSMNKVSEEFNTLEKLNAFENELKDHPIYDLYKEGLNNARAILTETSENPTKATLGQITYNLNDDYNNQYRMPYKNIKAIKNNGRHYAAQNIEKAIDNDVNTYWETGTLNSSSFNNEVEVEFNDLVTLDRIVYGSRQSDLKGFAEEVYIYASRTSKGDTYKLVATGAHEATKGLVEAKFEPTEFKRVKFKFKKSKQNSATLNELMFYKPDEVYSSIPKLFTDGTMSELSEEFNSLEKINAFKEKAKNHPLYNDFNETIELAESLISNPRKEDVLELEMRGDSISEAKKRKVWNFQDWQITGLSARAGDKITVYVDVAEGDPTPTLLYKQSLTQHGGATSFQLKPGKNEITIPEINYESNGIPKDVIQGGDLFFTNYKSDSQKRAPKVRIEGASKYPVFILGKSDENEVMKELEAYVEKIKAEPKTTPNIFAVSSNKSLEFVQATYALDWYKKNNKTPKYTAEQWDQYIADAMGFWGFDNSKDVNSDFNFRIMPMVKNLSGGAFMNAGNGVIGIRPGNQDAILAANKGWGVAHELGHNFDTGGRTIVEVTNNMMPLFFESKYKTKTRITDQNIWENNTYPKVGLDDYSNNELYNKADSTHLAQLAPLWQLYLYDNTFYGKFERQFRERDFGNKNREDIYKSWVVAASDAMELDLTEFFARHGIRVDDKVKEDLAKYPKPDKKIYYLNDLAMNYKGDGFTENAKVSVSTSGSNGNIKLSFSVDDENKDNILGYEIRRDGKYVGFTSNDSFVDTKSNLDEDGVYVVTPYDRKLNTLNPIEVNALQPTLSVNPVITLALGEEFNEEEYIVAKDIKGNSLSESVKVKSSNVNTSKVGEYEVLYSLEDSKGNEYTKTSKVNVVSRKEYMSDLTPKQSSNGWGTVRKDKSISGGVIGLTRDGDFVDYNKGLGLHSNAEYVYDLEGKDYDYFESYVGVDKAMSSRPASSVIFKVLVDGEEKFNSGVMRSTTPQKYVKVDVKNAKELKLIVNDAGDGDSSDHASFGDAKLATLSSKPIIKGENLAYSMDEKVDLMKGITATDIEDGNITSKVQIKSSDFVEGKSGIFTVVYSVTDSDGLTSECSRTIAVTDKETQLSDLNWKSATIGSGSVRKDRAVSGNQIRLLNEDNSVETFAKGIGTHSYSEIVYNSEGYDIFDTWVGIDRHVADKKVSSVKFKVYVDGELKAETDVMRIDTPKKRLVVDVRNSKEIKLVVDVADNGNNWDHADWADAKFRNLAEYDASELNKAIEEAKKLDLNNYTEESSEALKNAISKGEEALLSKDKETINSALEELNKEMNSLVKVDLNAVINIPDKYLLKSIQNQLNKTGDITLGDMYSLTTLTLSGVEDLTGLENAKNLETLNMDYNEVKDLRPLSKLKKLNTLNAQEQFIAAGELKPSNGKVIGDSKVYNREGKNVAKTIRVVDKNGNTILEQDAKDEFTINTKDLSSGLYGVHVLFEDEGFSGVMFYLFNV",glycan array binding signal (z-score),[1],-0.207
same,glycan array binding signal (z-score),[2],-0.046
same,glycan array binding signal (z-score),[3],0.164
same,glycan array binding signal (z-score),[4],1.03
same,glycan array binding signal (z-score),[5],-0.457
same,glycan array binding signal (z-score),[6],0.01
same,glycan array binding signal (z-score),[7],0.151
same,glycan array binding signal (z-score),[8],-0.142
same,glycan array binding signal (z-score),[9],1.22
same,glycan array binding signal (z-score),[10],0.096
same,glycan array binding signal (z-score),[11],-0.151
same,glycan array binding signal (z-score),[12],-0.267
same,glycan array binding signal (z-score),[13],-0.365
same,glycan array binding signal (z-score),[14],1.03
same,glycan array binding signal (z-score),[15],1.71
same,glycan array binding signal (z-score),[16],-0.326
same,glycan array binding signal (z-score),[17],2.05
